Hits are enriched below; roughly 19% of the tested compounds scored in any of these assays.
KB-V1 cytotox – kills drug-selected multidrug resistant KB-V1 cells; KB-V1 MDR cells viability, CellTiter-Glo, 72 h; Potency, µM (doses to about 46.1 µM), most hits filed as cytotoxic; 3.4% of 400,000 active; AID 1347076; note: nearly all actives have a fitted effect of over 60% in size
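Readout: CellTiter-Glo luminescence, 10 min after addition. Cells: KB-V1 MDR subline, 72 h at 37 degrees C with compound. Analysis: corrected, normalized data fitted to concentration-effect curves.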
DT40 TDP1 no CPT – qHTS for Inhibitors of human tyrosyl-DNA phosphodiesterase 1 (TDP1): qHTS in cells in absence of CPT; DT40 Tdp1-/- hTDP1 cells, no CPT, ATP luminescence, 48 h; Potency, µM (series often up to 46.2 µM), inactives show at the highest dose activity change, negative = growth inhibition, usual class: inhibitors; 15% of 420,000 active; AID 686978, 2013; note: nearly all actives have a fitted effect of over 55% in size
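A cellular qHTS used chicken DT40 cells lacking endogenous Tdp1 but carrying stably transfected human TDP1. Compounds were applied without camptothecin, and cell growth kinetics were judged by ATP-dependent luminescence after ≥48 hr.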
HT1080 IDH1KD tx – HT-1080 IDH1 knockdown cell toxicity (counter line). HT-1080 IDH1 knockdown viability, ATP luminescence, 48 h. Potency, µM (doses to about 46.1 µM), without a hit: top-dose activity, negative = toxicity, most hits filed as cytotoxic. 2% of 360,000 active;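 note: 0% = DMSO wells and -100% = cell-free medium wells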
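Using the IDH1-knockdown HT-1080 line run in the same batch and compound series as the NT line, viability after 48 h at 37 °C was determined by CellTiter-Glo luminescence and expressed as % activity.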
DT40 TDP1 CPT – growth inhibition of DT40 Tdp1-/-;hTDP1 cells with camptothecin (screen for TDP1 inhibitors); AID 686979; Potency, µM (titrated, usually from 46.2 µM), without a hit: at the top dose activity change, negative = growth inhibition, hits mostly inhibitors; chicken DT40 Tdp1-/-;hTDP1 cells + 20 nM CPT, ATP luminescence, 48 h; 12% of 420,000 active; note: nearly all actives have a fitted effect of over 55% in size
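Cell growth measured by CellTiter-Glo luminescence after a minimum 48 h, 37 C compound exposure with 20 nM CPT in Tdp1-knockout DT40 cells stably expressing hTDP1, seeded 400/well; qHTS titration format.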
HT1080NT lethal – kills 2HG-producing HT-1080-NT fibrosarcoma cells | 1.6% of 360,000 active | HT-1080-NT fibrosarcoma viability, CellTiter-Glo ATP luminescence, 48 h | Potency, µM (series often up to 46.1 µM), inactives show at the highest dose activity, negative = less viability, most hits filed as cytotoxic;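 note: NT is the 2HG producing partner of a matched IDH1 knockdown line; 0% = DMSO-treated cells and -100% = media-only wells without cells; nearly all actives have a fitted effect of over 55% in size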
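A 48-hour cytotoxicity screen used HT-1080-NT cells plated 2 hours before compound delivery. ATP-based CellTiter-Glo luminescence measured viability, normalized to DMSO and no-cell controls.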
KB-3-1 cytotox – KB-3-1 parental cell cytotoxicity; 1.4% of 400,000 active; KB-3-1 viability, CellTiter-Glo ATP luminescence, 72 h; Potency, µM (highest dose often 46.1 µM), hits mostly cytotoxic; AID 1347075; note: nearly all actives have a fitted effect of over 60% in size
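KB-3-1 cells, DMEM (no phenol red) + 10% FBS; compound by pin transfer, 72 h, 37 °C. Readout: CellTiter-Glo luminescence after 10 min. Data normalized, curve-fitted.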
Numbers without * were called inactive; [ ] = dose if it differs, or a comment. Calls come from the whole dose curve; as a rule, active = well fitted curve in the direction sought with a large enough effect; inconclusive = small, poorly fitted or top-dose-only effect, or another doubt; inactive = no such curve, though single readings can be large; an effect the other way counts as inactive or inconclusive. Unless noted, % is set by controls: 0 for no effect and ±100 for the full control effect; potency is the fitted concentration of half-maximal effect.

O=C(CSc1nc2ccccc2nc1N1CCCCC1)N1CCN(c2ccccc2)CC1 was read as KB-V1 cytotox 21µM*, DT40 TDP1 no CPT inconclusive, HT1080 IDH1KD tx -7%, DT40 TDP1 CPT 21µM*, HT1080NT lethal -18% and KB-3-1 cytotox inconclusive.
CC(=O)N/N=C/c1ccccc1OCCOc1cccc(C)c1 was read as KB-V1 cytotox inactive, DT40 TDP1 no CPT inconclusive, HT1080 IDH1KD tx -3%, DT40 TDP1 CPT inconclusive, HT1080NT lethal -2% and KB-3-1 cytotox inactive.
For O=C(CCl)Nc1cccc(Oc2ccccc2)c1 the results were KB-V1 cytotox inconclusive, DT40 TDP1 no CPT 2.9µM*, HT1080 IDH1KD tx inconclusive, DT40 TDP1 CPT 3.3µM*, HT1080NT lethal inconclusive and KB-3-1 cytotox inconclusive.
CCOc1ccc(CN(CC)C(=O)Cc2c[nH]c3ccccc23)cc1OC was read as KB-V1 cytotox inactive, DT40 TDP1 no CPT 15µM*, HT1080 IDH1KD tx -13%, DT40 TDP1 CPT inconclusive, HT1080NT lethal -16% and KB-3-1 cytotox inactive.
`Cc1cc(C(=O)c2ccc(C(C)(C)C)cc2)c(NC(=O)CCl)s1` gave KB-V1 cytotox inconclusive, DT40 TDP1 no CPT 4.6µM*, HT1080 IDH1KD tx inconclusive, DT40 TDP1 CPT 5.8µM*, HT1080NT lethal inconclusive and KB-3-1 cytotox inconclusive.
CC(C(=O)NCc1cccs1)N1CCN(S(=O)(=O)c2ccc3c(c2)OCCCO3)CC1 (configuration not stated) was read as KB-V1 cytotox inactive, DT40 TDP1 no CPT inconclusive, HT1080 IDH1KD tx -1%, DT40 TDP1 CPT inconclusive, HT1080NT lethal 2% and KB-3-1 cytotox inactive.
For CC1Nc2ncnc(N3CCOCC3)c2N(Cc2ccccc2)C1=O (configuration not stated) the results were KB-V1 cytotox inactive, DT40 TDP1 no CPT -12%, HT1080 IDH1KD tx 3%, DT40 TDP1 CPT -18%, HT1080NT lethal 0% and KB-3-1 cytotox inactive.
CCOc1ccccc1OCCC(=O)OCC(=O)c1ccc[nH]1 was read as KB-V1 cytotox inactive, DT40 TDP1 no CPT 15%, HT1080 IDH1KD tx 8%, DT40 TDP1 CPT 0%, HT1080NT lethal 1% and KB-3-1 cytotox inactive.
For CCc1nc2c(OCC(=O)N(C)C)cccn2c1N(C=O)Cc1ccc(OC)cc1 the results were KB-V1 cytotox inactive, DT40 TDP1 no CPT 2%, HT1080 IDH1KD tx 0%, DT40 TDP1 CPT -4%, HT1080NT lethal 10% and KB-3-1 cytotox inactive.
`O=C(CSc1nc2ccccc2nc1N1CCOCC1)N1CCN(c2ccccc2)CC1` gave KB-V1 cytotox inactive, DT40 TDP1 no CPT 12µM*, HT1080 IDH1KD tx -10%, DT40 TDP1 CPT 21µM*, HT1080NT lethal -27% and KB-3-1 cytotox inconclusive.
CCc1cccc2c(-c3ccccc3)nc(SCC(=O)Nc3ccc(OC)cc3)nc12 was read as KB-V1 cytotox inactive, DT40 TDP1 no CPT 5%, DT40 TDP1 CPT -11% and KB-3-1 cytotox inactive.
`OC(CSc1nnnn1-c1ccccc1)Cn1c2ccccc2c2ccccc21` (configuration not stated) gave KB-V1 cytotox 21µM*, DT40 TDP1 no CPT inconclusive, HT1080 IDH1KD tx inconclusive, DT40 TDP1 CPT inconclusive, HT1080NT lethal -53% and KB-3-1 cytotox inconclusive.
Screening CCOc1cc(N2CCOCC2)c(OCC)cc1NC(=O)CSc1ccccc1C(=O)O returned KB-V1 cytotox inactive, DT40 TDP1 no CPT -19%, HT1080 IDH1KD tx -4%, DT40 TDP1 CPT inconclusive, HT1080NT lethal -1% and KB-3-1 cytotox inactive.
`Cc1cccc(C)c1-n1ncc(C(=O)NC2CCCC2)c1C1CCN(C(=O)OC(C)(C)C)CC1` gave KB-V1 cytotox inactive, DT40 TDP1 no CPT inconclusive, DT40 TDP1 CPT inconclusive and KB-3-1 cytotox inactive.
Screening C[C@]12CCC(=O)C=C1CC[C@@H]1[C@@H]2CC[C@@]2(C)[C@H]1CC[C@]2(O)C(=O)CO returned KB-V1 cytotox inactive, DT40 TDP1 no CPT inconclusive, HT1080 IDH1KD tx 10%, DT40 TDP1 CPT inconclusive, HT1080NT lethal -1% and KB-3-1 cytotox inactive.
Cc1cccc(N2CCN(C(=O)CN3C(=O)CSc4c3c(C)nn4-c3ccccc3)CC2)c1C was read as KB-V1 cytotox inactive, DT40 TDP1 no CPT inconclusive, DT40 TDP1 CPT inconclusive and KB-3-1 cytotox inactive.
Screening COC(=O)c1ccc(C(=O)N(Cc2ccccc2)c2ccccc2)cc1 returned KB-V1 cytotox inactive, DT40 TDP1 no CPT inconclusive, HT1080 IDH1KD tx -9%, DT40 TDP1 CPT inconclusive, HT1080NT lethal -9% and KB-3-1 cytotox inactive.
`CC(=O)c1cccc(NC(=O)COc2ccccc2C(=O)Nc2ccccc2)c1` gave KB-V1 cytotox inactive, DT40 TDP1 no CPT inconclusive, DT40 TDP1 CPT inconclusive and KB-3-1 cytotox inactive.
Screening COc1ccc(N(C(=O)c2snc(C(N)=O)c2N)C(C(=O)NCc2ccccc2)c2ccc(O)cc2)cc1 (configuration not stated) returned KB-V1 cytotox inactive, DT40 TDP1 no CPT 23µM*, HT1080 IDH1KD tx -20%, DT40 TDP1 CPT inconclusive, HT1080NT lethal -11% and KB-3-1 cytotox inactive.
Screening CC(C)n1nc(C(=O)Nc2nc3ccc(S(C)(=O)=O)cc3s2)c2ccccc2c1=O returned KB-V1 cytotox inactive, DT40 TDP1 no CPT -14%, HT1080 IDH1KD tx -6%, DT40 TDP1 CPT -14%, HT1080NT lethal -3% and KB-3-1 cytotox inactive.
Screening C(=C\c1ccnc2ccccc12)/c1ccc(-[n+]2cc[n+](-c3ccc(/C=C/c4ccnc5ccccc45)cc3)cc2)cc1 returned KB-V1 cytotox inactive, DT40 TDP1 no CPT 5µM*, DT40 TDP1 CPT 5.6µM* and KB-3-1 cytotox inactive.
Screening CCCC1([C@H](O)C/C=C/[C@H]2[C@H](O)CC(=O)[C@@H]2CCCCCCC(=O)OC)CCC1 returned DT40 TDP1 no CPT 11µM* and DT40 TDP1 CPT 15µM*.
CCCc1cn(CC(C)n2c(=O)c3ccccc3n2Cc2cc(C(C)C)no2)nn1 (configuration not stated) was read as KB-V1 cytotox inactive, DT40 TDP1 no CPT 3%, HT1080 IDH1KD tx 12%, DT40 TDP1 CPT 5%, HT1080NT lethal 14% and KB-3-1 cytotox inactive.
`Clc1cccc(C2Nc3cccc4cccc(c34)N2)c1` gave KB-V1 cytotox inactive, DT40 TDP1 no CPT 10µM*, HT1080 IDH1KD tx 3%, DT40 TDP1 CPT 5.2µM*, HT1080NT lethal 0% and KB-3-1 cytotox inactive.
For CNC(=O)c1ccc2c(c1)N=C(C)c1cc(C)ccc1S2 the results were KB-V1 cytotox inconclusive, DT40 TDP1 no CPT 4.6µM*, DT40 TDP1 CPT 3.7µM* and KB-3-1 cytotox 18µM*.

Screening results from PubChem BioAssay.
